According to PubChem BioAssay (EPA / NIEHS):
Records with an inconclusive call do not appear. The source made the active and inactive calls. The calls were made as follows, unless noted: active = hit-call score of the fitted dose curve at least 0.9, where 1 is the maximum; inconclusive = response in the unintended direction; inactive = score below 0.9.

Experiments:
[1] = ATG_TCF_b_cat_CIS: Attagene CIS-FACTORIAL HepG2 Assay for human T-Cell-Factor with beta-catenin (TCF/b-cat) (AID 2282965; active = hit-call score of the fitted dose curve at least 0.9, where 1 is the maximum; inactive = score below 0.9); conditions: HepG2 TCF/beta-catenin cis-reporter transcription, actives raise or lower the signal
Summary of the method: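 Endogenous transcription factor activity is captured through cis-promoter reporter constructs transiently introduced into human HepG2 liver cells. Induced reporter mRNA is measured after 24 h and fitted bidirectionally relative to DMSO.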

[2] = ATG_TAL_CIS: Attagene CIS-FACTORIAL HepG2 Assay for human TAL Basal Promoter (AID 2282966; active = hit-call score of the fitted dose curve at least 0.9, where 1 is the maximum; inactive = score below 0.9;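 also: background control endpoint measuring basal TAL promoter reporter mRNA not a specific factor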); conditions: HepG2 Attagene cis-factorial TAL promoter reporter; actives raise or lower the signal
Summary of the method: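 Human hepatoma HepG2 cells, transfected with promoter-regulated reporter units, were treated 24 h. Reporter transcript levels, measured through RT-PCR and capillary electrophoresis, were fitted for gain or loss relative to DMSO.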

[3] = ATG_TGFb_CIS: Attagene CIS-FACTORIAL HepG2 Assay for human Transforming Growth Factor (TGF) (AID 2282967; active = hit-call score of the fitted dose curve at least 0.9, where 1 is the maximum; inactive = score below 0.9); conditions: HepG2 Attagene CIS TGFb reporter, mRNA transcription; actives raise or lower the signal
Summary of the method: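 Readout: fluorescently labeled reporter cDNA fragments resolved by capillary electrophoresis after RT-PCR. Transfected HepG2 cells dosed for 24 h; endogenous TF activity at TGFB1-linked cis element; gain or loss fitted relative to DMSO.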

[4] = ATG_VDRE_CIS: Attagene CIS-FACTORIAL HepG2 Assay for human Vitamin D Receptor Element (VDRE) (AID 2282968; active = hit-call score of the fitted dose curve at least 0.9, where 1 is the maximum; inactive = score below 0.9); conditions: HepG2 VDRE cis-reporter transcription, actives raise or lower the signal
Summary of the method: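 Readout is VDRE-driven reporter mRNA reflecting endogenous factor activity in human HepG2 cells, sampled 24 h post-dose. Quantification used labelled RT-PCR products separated by capillary electrophoresis; bidirectional analysis relative to DMSO.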

[5] = molecular target: Estrogen receptor (Homo sapiens) (UniProt P03372); assay: ATG_ERa_TRANS: Attagene TRANS-FACTORIAL HepG2 Assay for human Estrogen Receptor alpha (ERa) (AID 2282970); conditions: HepG2 Attagene TRANS ERa GAL4 reporter, mRNA
Summary of the method: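 Signal derives from fluorescence of labelled reporter PCR fragments separated by capillary electrophoresis. HepG2 cells transiently carrying multiple GAL4-UAS reporter units were treated 24 hours, and induction above DMSO baseline was fitted as activity.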

[6] = molecular target: X-box-binding protein 1 (Homo sapiens) (UniProt P17861); assay: ATG_Xbp1_CIS: Attagene CIS-FACTORIAL HepG2 Assay for human X-box Binding Protein 1 (XBP1) (AID 2282972; active = hit-call score of the fitted dose curve at least 0.9, where 1 is the maximum; inactive = score below 0.9); conditions: HepG2 XBP1 cis-element reporter, Attagene multiplex; actives raise or lower the signal
Summary of the method: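 Changes in reporter transcript abundance, read by RT-PCR and capillary electrophoresis, reflect endogenous transcription factor activity. Transfected HepG2 cells received compound for 24 hours; DMSO defined baseline for bidirectional analysis.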

[7] = ATG_M_19_TRANS: Attagene TRANS-FACTORIAL HepG2 Assay for M19 Transcription Factor (Internal Marker) (AID 2282974); conditions: HepG2 Attagene TRANS-FACTORIAL M19 internal marker reporter
Summary of the method: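 Background-control readout: after 24 h chemical exposure of transfected HepG2 carrying GAL4-driven reporter units, RNA was reverse-transcribed, amplified, fluorescently labeled and sized by capillary electrophoresis; gain-of-signal fit against DMSO.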

[8] = ATG_GAL4_TRANS: Attagene TRANS-FACTORIAL HepG2 Assay for GAL4 (Internal Marker) (AID 2282976); conditions: HepG2 Attagene TRANS GAL4 internal marker reporter
Summary of the method: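 Liver HepG2 line bearing multiplexed GAL4-UAS reporter constructs; 24 h chemical treatment. Transcripts were quantified as fluorescent fragments on capillary electrophoresis after RT-PCR and HpaI cut, with activity fitted upward from DMSO.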

[9] = molecular target: Glucocorticoid receptor (Homo sapiens) (UniProt P04150); assay: ATG_GR_TRANS: Attagene TRANS-FACTORIAL HepG2 Assay for human Glucocorticoid Receptor (GR) (AID 2282978); conditions: HepG2 Attagene TRANS GR reporter, mRNA transcription;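 also: activators score as hits since higher reporter transcript over DMSO is fitted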
Summary of the method: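 Readout is reporter transcript from a chimeric GR-Gal4 acting on GAL4-UAS in transfected human HepG2 liver cells after 24 h exposure, quantified by RT-PCR and capillary electrophoresis. Activation fitted upward against DMSO.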

[10] = molecular target: Bile acid receptor (Homo sapiens) (UniProt Q96RI1); assay: ATG_FXR_TRANS: Attagene TRANS-FACTORIAL HepG2 Assay for Farnesoid X Receptor (FXR) (AID 2282979); conditions: HepG2 Attagene TRANS FXR-GAL4 reporter transcription;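 also: hits raise reporter mRNA above DMSO so AC50 marks FXR activation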
Summary of the method: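 After 24 h chemical treatment of transfected HepG2 cells, GAL4-UAS reporter transcripts driven by an exogenous FXR-GAL4 fusion were measured by RT-PCR and capillary electrophoresis. Increases over DMSO were fitted.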

[11] = molecular target: Hepatocyte nuclear factor 4-alpha (Homo sapiens) (UniProt P41235); assay: ATG_HNF4a_TRANS: Attagene TRANS-FACTORIAL HepG2 Assay for human Hepatocyte Nuclear Factor 4 alpha (HNF4a) (AID 2282982); conditions: HepG2 HNF4a transactivation reporter, mRNA readout
Summary of the method: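 Activity of an exogenous HNF4a–Gal4 fusion scored as induced GAL4-UAS reporter transcripts after 24 h chemical exposure of transfected human HepG2 cells. Read-out via RT-PCR with 6-FAM labelling and capillary electrophoresis; rise over DMSO baseline.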

[12] = ATG_M_06_TRANS: Attagene TRANS-FACTORIAL HepG2 Assay for M06 Transcription Factor (Internal Marker) (AID 2282983); conditions: HepG2 Attagene TRANS M06 internal marker reporter
Summary of the method: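 Multi-reporter-transfected HepG2, 24 h treatment; reporter transcripts quantified via RT-PCR, primer-extension labelling and CE. DMSO-normalized gain-of-signal fit.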

[13] = molecular target: Oxysterols receptor LXR-alpha (Homo sapiens) (UniProt Q13133); assay: ATG_LXRa_TRANS: Attagene TRANS-FACTORIAL HepG2 Assay for human Liver X Receptor alpha (LXRa) (AID 2282980); conditions: HepG2 Attagene TRANS reporter, LXRa transactivation
Summary of the method: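 In this multiplexed TRANS system, compounds act on HepG2 cells carrying GAL4-UAS reporter units and a receptor-GAL4 fusion for 24 h. Induced reporter RNA is amplified, fluorescently labelled and sized by capillary electrophoresis, with DMSO as baseline.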

[14] = ATG_M_32_TRANS: Attagene TRANS-FACTORIAL HepG2 Assay for M32 Transcription Factor (Internal Marker) (AID 2282984); conditions: HepG2 Attagene TRANS M32 internal marker reporter
Summary of the method: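 Internal background reporter in transfected HepG2: after 24 h chemical exposure, RNA reverse-transcribed, reporter cDNA amplified, fluorescently labelled and HpaI-cut, then sized by capillary electrophoresis. Gain of signal fitted against DMSO control.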

[15] = molecular target: Nuclear receptor subfamily 4 group A member 2 (Homo sapiens) (UniProt P43354); assay: ATG_NURR1_TRANS: Attagene TRANS-FACTORIAL HepG2 Assay for human Nuclear Receptor Related Protein 1 (NURR1) (AID 2282985); conditions: HepG2 Attagene TRANS reporter, mRNA readout
Summary of the method: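 Reporter transcript induction, measured by RT-PCR with fluorescent labelling, HpaI digestion and capillary electrophoresis, after 24 hr dosing of human HepG2 cells transiently expressing an exogenous NR-Gal4 fusion with GAL4-UAS-driven reporters; DMSO as baseline.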

[16] = molecular target: Transcriptional activator Myb (Homo sapiens) (UniProt P10242); assay: ATG_Myb_CIS: Attagene CIS-FACTORIAL HepG2 Assay for human Myeloblastosis (Myb) Proto-Oncogene Transcription Factor (AID 2282986; active = hit-call score of the fitted dose curve at least 0.9, where 1 is the maximum; inactive = score below 0.9); conditions: HepG2 Attagene CIS-FACTORIAL Myb reporter transcription; actives raise or lower the signal
Summary of the method: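 Reporter mRNA is quantified by RT-PCR and capillary electrophoresis 24 h after dosing HepG2 cells transfected with cis-regulated reporter units, which track endogenous transcription factor activity. Gain and loss of signal are fitted versus DMSO baseline.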

[17] = molecular target: Oxysterols receptor LXR-beta (Homo sapiens) (UniProt P55055); assay: ATG_LXRb_TRANS: Attagene TRANS-FACTORIAL HepG2 Assay for human Liver X Receptor beta (LXRb) (AID 2282981); conditions: HepG2 Attagene TRANS GAL4-LXRb reporter, mRNA
Summary of the method: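 After 24 h chemical treatment of transfected HepG2 cells carrying exogenous NR-Gal4 chimeras, reporter mRNA was quantified by fluorescent RT-PCR and capillary electrophoresis; activity taken as increase over DMSO controls.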

Measured: AC50

Nuclear receptor subfamily 4 group A member 2 (Homo sapiens), sequence (P43354 whole entry, looked up, the tested form may be a part): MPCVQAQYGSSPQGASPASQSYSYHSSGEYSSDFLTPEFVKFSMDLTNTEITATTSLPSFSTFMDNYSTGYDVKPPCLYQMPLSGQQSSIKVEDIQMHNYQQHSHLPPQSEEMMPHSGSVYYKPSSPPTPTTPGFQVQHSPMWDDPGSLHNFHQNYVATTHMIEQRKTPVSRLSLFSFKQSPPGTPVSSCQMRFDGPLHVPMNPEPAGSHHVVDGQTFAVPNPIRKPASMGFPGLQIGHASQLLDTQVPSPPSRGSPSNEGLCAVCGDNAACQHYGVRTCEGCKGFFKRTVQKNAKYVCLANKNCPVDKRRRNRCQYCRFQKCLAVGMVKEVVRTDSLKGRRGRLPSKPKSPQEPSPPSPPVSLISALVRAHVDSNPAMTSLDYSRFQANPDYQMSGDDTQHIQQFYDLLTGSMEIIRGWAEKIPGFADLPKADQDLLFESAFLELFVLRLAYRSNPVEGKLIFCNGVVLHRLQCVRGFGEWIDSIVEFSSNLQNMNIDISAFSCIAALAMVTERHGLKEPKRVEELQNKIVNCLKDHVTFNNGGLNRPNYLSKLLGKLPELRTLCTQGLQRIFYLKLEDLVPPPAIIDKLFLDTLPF
Transcriptional activator Myb (Homo sapiens), sequence (P10242 whole entry, looked up): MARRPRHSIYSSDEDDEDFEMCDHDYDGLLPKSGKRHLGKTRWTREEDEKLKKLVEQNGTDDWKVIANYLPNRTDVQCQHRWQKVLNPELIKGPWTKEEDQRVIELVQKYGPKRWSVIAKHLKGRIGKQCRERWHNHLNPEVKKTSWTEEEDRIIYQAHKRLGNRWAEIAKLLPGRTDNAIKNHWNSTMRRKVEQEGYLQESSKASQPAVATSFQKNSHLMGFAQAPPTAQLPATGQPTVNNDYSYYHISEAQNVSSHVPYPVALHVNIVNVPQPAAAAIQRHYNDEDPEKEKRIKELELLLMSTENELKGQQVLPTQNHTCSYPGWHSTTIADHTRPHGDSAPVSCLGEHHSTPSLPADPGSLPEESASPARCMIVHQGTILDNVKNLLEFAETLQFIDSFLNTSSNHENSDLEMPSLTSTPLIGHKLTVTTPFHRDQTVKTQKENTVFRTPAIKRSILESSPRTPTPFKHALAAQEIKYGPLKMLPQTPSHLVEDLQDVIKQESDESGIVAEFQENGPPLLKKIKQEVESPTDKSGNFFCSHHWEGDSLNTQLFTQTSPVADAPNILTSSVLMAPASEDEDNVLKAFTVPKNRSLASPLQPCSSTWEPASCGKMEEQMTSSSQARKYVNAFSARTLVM
Oxysterols receptor LXR-beta (Homo sapiens), sequence (P55055 whole entry, looked up, the tested form may be a part): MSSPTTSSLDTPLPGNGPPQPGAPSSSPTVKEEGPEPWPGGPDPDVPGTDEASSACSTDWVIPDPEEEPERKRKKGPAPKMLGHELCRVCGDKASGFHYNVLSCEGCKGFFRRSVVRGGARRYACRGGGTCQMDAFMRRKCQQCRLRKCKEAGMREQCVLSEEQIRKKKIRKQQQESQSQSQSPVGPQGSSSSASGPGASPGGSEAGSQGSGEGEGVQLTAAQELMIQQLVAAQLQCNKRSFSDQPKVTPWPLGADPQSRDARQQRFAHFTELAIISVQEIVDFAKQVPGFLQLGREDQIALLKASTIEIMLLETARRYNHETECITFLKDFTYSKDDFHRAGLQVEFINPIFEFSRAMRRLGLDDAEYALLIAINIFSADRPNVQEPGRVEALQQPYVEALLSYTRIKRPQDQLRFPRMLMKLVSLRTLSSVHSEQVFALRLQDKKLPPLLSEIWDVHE
Oxysterols receptor LXR-alpha (Homo sapiens), sequence (Q13133 whole entry, looked up, the tested form may be a part): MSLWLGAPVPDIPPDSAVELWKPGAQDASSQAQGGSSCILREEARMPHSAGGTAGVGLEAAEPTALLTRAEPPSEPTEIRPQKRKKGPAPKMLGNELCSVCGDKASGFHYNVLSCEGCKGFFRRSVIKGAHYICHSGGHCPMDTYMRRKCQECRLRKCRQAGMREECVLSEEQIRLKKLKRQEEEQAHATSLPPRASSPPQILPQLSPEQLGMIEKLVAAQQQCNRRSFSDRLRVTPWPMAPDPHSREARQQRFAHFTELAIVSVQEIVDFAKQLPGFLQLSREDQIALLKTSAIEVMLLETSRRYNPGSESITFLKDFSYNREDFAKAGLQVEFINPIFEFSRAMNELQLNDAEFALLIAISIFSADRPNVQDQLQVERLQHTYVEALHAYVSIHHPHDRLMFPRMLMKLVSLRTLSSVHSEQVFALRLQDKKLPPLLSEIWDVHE
Estrogen receptor (Homo sapiens), sequence (P03372 whole entry, looked up, the tested form may be a part): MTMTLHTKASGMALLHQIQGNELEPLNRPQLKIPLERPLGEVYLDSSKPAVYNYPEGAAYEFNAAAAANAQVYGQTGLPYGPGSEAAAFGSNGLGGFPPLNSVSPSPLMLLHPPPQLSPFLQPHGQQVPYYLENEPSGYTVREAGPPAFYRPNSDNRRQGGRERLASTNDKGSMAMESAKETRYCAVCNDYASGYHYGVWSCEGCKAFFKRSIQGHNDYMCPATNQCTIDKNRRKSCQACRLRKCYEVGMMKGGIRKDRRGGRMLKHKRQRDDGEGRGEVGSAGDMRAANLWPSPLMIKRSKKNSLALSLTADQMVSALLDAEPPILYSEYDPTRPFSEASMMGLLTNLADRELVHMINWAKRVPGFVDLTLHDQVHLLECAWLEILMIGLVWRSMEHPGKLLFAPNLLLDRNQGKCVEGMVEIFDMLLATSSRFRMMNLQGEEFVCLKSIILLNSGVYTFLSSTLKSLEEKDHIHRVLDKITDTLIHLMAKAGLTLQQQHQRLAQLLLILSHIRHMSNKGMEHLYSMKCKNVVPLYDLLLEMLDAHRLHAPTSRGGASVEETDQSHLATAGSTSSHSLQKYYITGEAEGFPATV
Glucocorticoid receptor (Homo sapiens), sequence (P04150 whole entry, looked up, the tested form may be a part): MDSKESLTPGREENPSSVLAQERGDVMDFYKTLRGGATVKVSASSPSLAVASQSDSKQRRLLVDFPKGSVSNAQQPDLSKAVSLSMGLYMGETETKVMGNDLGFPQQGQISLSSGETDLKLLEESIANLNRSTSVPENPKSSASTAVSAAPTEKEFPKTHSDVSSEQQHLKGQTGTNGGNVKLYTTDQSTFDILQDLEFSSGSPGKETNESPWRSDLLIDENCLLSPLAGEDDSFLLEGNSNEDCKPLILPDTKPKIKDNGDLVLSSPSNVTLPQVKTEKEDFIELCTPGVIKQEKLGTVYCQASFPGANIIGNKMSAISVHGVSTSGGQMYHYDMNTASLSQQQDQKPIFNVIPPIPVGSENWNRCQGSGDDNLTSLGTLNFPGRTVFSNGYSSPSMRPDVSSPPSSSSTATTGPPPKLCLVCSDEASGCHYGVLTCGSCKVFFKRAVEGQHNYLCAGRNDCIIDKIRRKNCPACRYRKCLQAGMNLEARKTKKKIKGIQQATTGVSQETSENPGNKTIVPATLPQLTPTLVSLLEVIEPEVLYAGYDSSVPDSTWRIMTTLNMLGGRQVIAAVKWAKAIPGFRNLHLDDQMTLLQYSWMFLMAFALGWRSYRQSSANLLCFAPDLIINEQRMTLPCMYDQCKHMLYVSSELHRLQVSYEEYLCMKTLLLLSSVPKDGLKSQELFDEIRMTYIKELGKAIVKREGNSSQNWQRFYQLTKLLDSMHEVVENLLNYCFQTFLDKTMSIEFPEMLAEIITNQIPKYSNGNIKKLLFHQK
Bile acid receptor (Homo sapiens), sequence (Q96RI1 whole entry, looked up, the tested form may be a part): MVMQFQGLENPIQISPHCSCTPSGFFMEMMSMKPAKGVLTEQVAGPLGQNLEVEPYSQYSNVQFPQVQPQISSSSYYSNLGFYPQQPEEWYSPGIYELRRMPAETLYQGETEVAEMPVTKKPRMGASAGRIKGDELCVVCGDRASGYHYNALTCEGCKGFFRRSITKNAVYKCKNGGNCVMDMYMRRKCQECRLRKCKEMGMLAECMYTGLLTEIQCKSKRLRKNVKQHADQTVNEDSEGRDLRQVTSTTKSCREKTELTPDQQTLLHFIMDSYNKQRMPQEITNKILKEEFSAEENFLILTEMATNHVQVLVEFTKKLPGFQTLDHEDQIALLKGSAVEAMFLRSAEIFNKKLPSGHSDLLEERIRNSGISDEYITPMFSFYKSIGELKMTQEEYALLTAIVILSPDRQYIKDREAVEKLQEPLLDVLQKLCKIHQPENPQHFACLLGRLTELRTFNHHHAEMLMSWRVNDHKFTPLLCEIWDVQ
Hepatocyte nuclear factor 4-alpha (Homo sapiens), sequence (P41235 whole entry, looked up, the tested form may be a part): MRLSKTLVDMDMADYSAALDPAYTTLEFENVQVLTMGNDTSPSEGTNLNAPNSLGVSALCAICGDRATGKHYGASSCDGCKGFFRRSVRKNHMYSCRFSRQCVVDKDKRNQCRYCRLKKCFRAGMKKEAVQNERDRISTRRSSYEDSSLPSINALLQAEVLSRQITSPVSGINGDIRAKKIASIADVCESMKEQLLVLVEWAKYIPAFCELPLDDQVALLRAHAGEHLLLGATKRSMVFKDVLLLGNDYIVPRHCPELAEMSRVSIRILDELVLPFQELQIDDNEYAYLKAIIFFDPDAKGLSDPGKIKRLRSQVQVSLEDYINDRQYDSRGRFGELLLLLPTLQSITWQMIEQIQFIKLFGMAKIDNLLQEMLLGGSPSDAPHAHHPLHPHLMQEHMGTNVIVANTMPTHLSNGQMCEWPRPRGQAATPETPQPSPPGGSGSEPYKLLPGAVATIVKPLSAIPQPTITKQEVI
X-box-binding protein 1 (Homo sapiens), sequence (P17861 whole entry, looked up): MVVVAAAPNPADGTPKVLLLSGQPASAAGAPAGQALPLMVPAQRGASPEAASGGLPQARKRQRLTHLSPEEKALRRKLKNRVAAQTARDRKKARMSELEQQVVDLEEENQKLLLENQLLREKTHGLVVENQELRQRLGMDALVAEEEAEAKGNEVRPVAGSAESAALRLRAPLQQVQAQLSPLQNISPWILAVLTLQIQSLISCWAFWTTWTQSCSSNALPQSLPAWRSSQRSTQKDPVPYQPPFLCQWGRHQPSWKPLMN

CC=CC(=O)OCC(C)C
not listed: [13] | [14] | [15] | [16] | [17]
inactive: all other assays above

C=CCNCC=C
not listed: [8] | [9] | [10] | [12] | [17]
inactive: all other assays above

O=C1CCCCC1C1CCCCC1 (stereo unspecified)
not listed: [9] | [10] | [11] | [12] | [14] | [17]
inactive: all other assays above

CCCCNS(=O)(=O)c1ccccc1
not listed: [8] | [9] | [14] | [15]
inactive: all other assays above

CCCCCCCC(=O)OCC(COC(=O)CCCCCCC)OC(=O)CCCCCCC
not listed: [11] | [14]
inactive: all other assays above

CCCCCC[C@@H](O)C/C=C\CCCCCCCC(=O)OCC(O)CO (stereo partly specified)
active: [2] 164 µM | [6] 175 µM | [15] 132 µM
not listed: [10] | [12] | [13] | [16]
inactive: all other assays above

COc1ccc(-c2coc3cc(O)cc(O)c3c2=O)cc1
active: [4] 27 µM | [5] 432 nM | [6] 100 µM
not listed: [10] | [15] | [16]
inactive: all other assays above

Nc1ccc(C(=O)OCCCOC(=O)c2ccc(N)cc2)cc1
active: [4] 48.8 µM
not listed: [7] | [12] | [13] | [15] | [17]
inactive: all other assays above

CC(C)(C)NC(=O)[C@H]1CC[C@H]2[C@@H]3CC[C@H]4NC(=O)C=C[C@]4(C)[C@H]3CC[C@]12C
not listed: [7] | [9] | [11] | [14] | [15]
inactive: all other assays above

CC(=O)c1ccccc1O
not listed: [8] | [9] | [11] | [12] | [15]
inactive: all other assays above
